Molecules are shown by their SMILES. Unmarked numbers belong to inactive results.

One experiment has as its system Falciformispora senegalensis CBS197.79. The experiment is described as follows: growth relative to untreated control; higher = less inhibition, active = 20 or less. Particulars: 25 µM. The essentials:
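Growth was expressed as metabolic activity relative to the untreated growth control, with both corrected using a blank of medium plus dye. Hyphal fragments of M. mycetomatis MM55 or F. senegalensis CBS197.79 were suspended to 68–72% transmission at 660 nm in colourless RPMI 1640 containing L-glutamine and MOPS. In 96-well plates they were exposed to compound at 100 or 25 µM for 7 days at 37 °C, and viability was read with MTS (2 h, 490 nm) or resazurin (600 nm).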
For the compound `CN(c1cc(NC(=O)c2ccc(F)cc2)ccn1)C1CCN(Cc2cccc(F)c2)CC1`, the growth is 66%.

With `C/C=C(\C)C(=O)O[C@H]1C[C@@H](OC(C)=O)[C@@]2(C(=O)OC)CO[C@H]3[C@@H](O)[C@@](C)([C@]45O[C@@]4(C)[C@H]4C[C@@H]5O[C@@H]5OC=C[C@@]54O)[C@H]4[C@]1(CO[C@]4(O)C(=O)OC)[C@@H]32`, the growth is 89.6%.

For `Cc1c(COC(=O)[C@@H]2[C@H](C=C(Cl)C(F)(F)F)C2(C)C)cccc1-c1ccccc1`, the growth was 87.1%.

`FC(F)(F)c1cc(Cl)cc(Nc2nc3cnc(OC4CCC4)cc3n2[C@@H]2CCNC2)c1`: the growth was 99.8%.

In the case of `CC1(Nc2ncc3nc(Nc4cc(Cl)cc(C(F)(F)F)c4)n(C4CCNC4)c3n2)CC1` (centres undefined), the growth was 83.5%.

As to `COc1ccc(Cc2nccc3cc(OC)c(OC)cc23)cc1OC`, the growth is 110%.

As for `CNCCn1c(Nc2cc(Cl)cc(C(F)(F)F)c2)nc2cnc(NC3CC(F)(F)C3)cc21`, the growth is 69%.

In the case of `CCOP(=S)(OCC)Oc1nc(Cl)c(Cl)cc1Cl`, the growth is 92.9%.

In the case of `CCOc1ccc(C(C)(C)COCc2cccc(Oc3ccccc3)c2)cc1`, the growth is 79.4%.

Take `CN/C(=N/CC1CCOC1)N[N+](=O)[O-]` (centres undefined): the growth was 91.8%.

As for `CC(c1ccc(C(F)(F)F)nc1)S(C)(=O)=NC#N` (centres undefined), the growth is 91.2%.

As to `COC(C)(C)CCCC(C)C/C=C/C(C)=C/C(=O)OC(C)C` (centres undefined), the growth was 89.3%.

Take `CC(C)=CC1C(C(=O)OC(C#N)c2cccc(Oc3ccccc3)c2)C1(C)C` (centres undefined): the growth is 78.2%.

For `CN1C2CCC1CC(C#N)C2` (centres undefined), the growth is 92.1%.

With `CCS(=O)c1c(C#N)nn(-c2c(Cl)cc(C(F)(F)F)cc2Cl)c1N` (centres undefined), the growth was 82.1%.

For `O=C1C=C(N(Cc2ccc(Cl)nc2)CC(F)F)CO1`, the growth was 96.7%.

For the compound `CCOC(=O)CC(SP(=S)(OC)OC)C(=O)OCC` (centres undefined), the growth is 98.4%.

With `CNC(=O)c1cc(C#N)cc(C)c1NC(=O)c1cc(Br)nn1-c1ncccc1Cl`, the growth is 89.6%.

With `C=C(C)[C@H]1Cc2c(ccc3c2O[C@@H]2COc4cc(OC)c(OC)cc4[C@@H]2C3=O)O1`, the growth was 90.6%.

With `CN(C)CCn1c(Nc2cc(Cl)cc(C(F)(F)F)c2)nc2cnc(NC3CCC3)cc21`, the growth was 102%.

In the case of `CC1(C)C(C=C(Cl)Cl)C1C(=O)OC(C#N)c1ccc(F)c(Oc2ccccc2)c1` (centres undefined), the growth is 94%.

Regarding `ClC1=C(Cl)[C@@]2(Cl)[C@H]3C[C@@H](Cl)[C@H](Cl)[C@H]3[C@@]1(Cl)C2(Cl)Cl`, the growth was 64.8%.

With `CC[C@H](C)[C@H]1O[C@]2(C=C[C@@H]1C)C[C@@H]1C[C@@H](C/C=C(\C)[C@@H](O[C@H]3C[C@H](OC)[C@@H](O[C@H]4C[C@H](OC)[C@@H](O)[C@H](C)O4)[C@H](C)O3)[C@@H](C)/C=C/C=C3\CO[C@@H]4[C@H](O)C(C)=C[C@@H](C(=O)O1)[C@]34O)O2.CO[C@H]1C[C@H](O[C@H]2[C@H](C)O[C@@H](O[C@@H]3/C(C)=C/C[C@@H]4C[C@@H](C[C@]5(C=C[C@H](C)[C@@H](C(C)C)O5)O4)OC(=O)[C@@H]4C=C(C)[C@@H](O)[C@H]5OC/C(=C\C=C\[C@@H]3C)[C@]54O)C[C@@H]2OC)O[C@@H](C)[C@@H]1O`, the growth is 92.5%.

As to `CN1CCN(C(=O)O[C@H]2c3nccnc3C(=O)N2c2ccc(Cl)cn2)CC1`, the growth was 106%.

`Cc1nc(N(C)C)nc(OC(=O)N(C)C)c1C`: the growth is 86.3%.

In the case of `CNC(=O)O/N=C(/C)SC`, the growth was 86.2%.

On to `COP(=S)(OC)Oc1nc(Cl)c(Cl)cc1Cl`, for which the growth was 91.7%.

`COc1ccc(C[C@H]2NC[C@H](O)[C@H]2OC(C)=O)cc1`: the growth was 5.78% (active).

As to `CC[C@H]1CN2CCc3cc(OC)c(OC)cc3[C@@H]2C[C@@H]1C[C@H]1NCCc2cc(OC)c(OC)cc21`, the growth is 100%.

Take `CN/C(=N\[N+](=O)[O-])NCc1cnc(Cl)s1`: the growth was 90.6%.

Consider `O=[N+]([O-])/C=C1\NCCCS1`, for which the growth was 86.4%.

In the case of `CCOCn1c(-c2ccc(Cl)cc2)c(C#N)c(Br)c1C(F)(F)F`, the growth is 79.6%.

As for `Clc1ccc(C(OCCN2CCCCC2)c2ccccc2)cc1` (centres undefined), the growth was 100%.

As to `COP(=S)(OC)Oc1ccc(Sc2ccc(OP(=S)(OC)OC)cc2)cc1`, the growth is 93.4%.

Take `CN1C(=O)C(C(=O)Nc2ccc(Cl)c(Cl)c2)C(=O)N(C)C1=O`: the growth was 83.2%.

Turning to `CCN(CC)c1nc(C)cc(OP(=S)(OC)OC)n1`, the growth is 96%.

Take `CC1(C)CNC(=NN=C(C=Cc2ccc(C(F)(F)F)cc2)C=Cc2ccc(C(F)(F)F)cc2)NC1`: the growth was 88.7%.

Staying with this experiment, now noted: 100 µM.
For `CN(c1cc(NC(=O)c2ccc(F)cc2)ccn1)C1CCN(Cc2cccc(F)c2)CC1`, the growth is 30.2%.

With `C/C=C(\C)C(=O)O[C@H]1C[C@@H](OC(C)=O)[C@@]2(C(=O)OC)CO[C@H]3[C@@H](O)[C@@](C)([C@]45O[C@@]4(C)[C@H]4C[C@@H]5O[C@@H]5OC=C[C@@]54O)[C@H]4[C@]1(CO[C@]4(O)C(=O)OC)[C@@H]32`, the growth is 96.1%.

Regarding `Cc1c(COC(=O)[C@@H]2[C@H](C=C(Cl)C(F)(F)F)C2(C)C)cccc1-c1ccccc1`, the growth was 95.2%.

As to `FC(F)(F)c1cc(Cl)cc(Nc2nc3cnc(OC4CCC4)cc3n2[C@@H]2CCNC2)c1`, the growth is 108%.

`CC1(Nc2ncc3nc(Nc4cc(Cl)cc(C(F)(F)F)c4)n(C4CCNC4)c3n2)CC1` (centres undefined): the growth is 52.1%.

In the case of `COc1ccc(Cc2nccc3cc(OC)c(OC)cc23)cc1OC`, the growth is 104%.

With `CNCCn1c(Nc2cc(Cl)cc(C(F)(F)F)c2)nc2cnc(NC3CC(F)(F)C3)cc21`, the growth was 26.2%.

Turning to `CCOP(=S)(OCC)Oc1nc(Cl)c(Cl)cc1Cl`, the growth was 69%.

In the case of `CCOc1ccc(C(C)(C)COCc2cccc(Oc3ccccc3)c2)cc1`, the growth was 39.3%.

Consider `CN/C(=N/CC1CCOC1)N[N+](=O)[O-]` (centres undefined), for which the growth was 92.9%.

For `CC(c1ccc(C(F)(F)F)nc1)S(C)(=O)=NC#N` (centres undefined), the growth was 90.7%.

As for `COC(C)(C)CCCC(C)C/C=C/C(C)=C/C(=O)OC(C)C` (centres undefined), the growth is 97.8%.

As to `CC(C)=CC1C(C(=O)OC(C#N)c2cccc(Oc3ccccc3)c2)C1(C)C` (centres undefined), the growth was 101%.

In the case of `CN1C2CCC1CC(C#N)C2` (centres undefined), the growth is 85.8%.

For the compound `CCS(=O)c1c(C#N)nn(-c2c(Cl)cc(C(F)(F)F)cc2Cl)c1N` (centres undefined), the growth is 83.7%.

As for `O=C1C=C(N(Cc2ccc(Cl)nc2)CC(F)F)CO1`, the growth is 89.3%.

Turning to `CCOC(=O)CC(SP(=S)(OC)OC)C(=O)OCC` (centres undefined), the growth is 95.2%.

Consider `CNC(=O)c1cc(C#N)cc(C)c1NC(=O)c1cc(Br)nn1-c1ncccc1Cl`, for which the growth is 103%.

As for `C=C(C)[C@H]1Cc2c(ccc3c2O[C@@H]2COc4cc(OC)c(OC)cc4[C@@H]2C3=O)O1`, the growth was 102%.

`CN(C)CCn1c(Nc2cc(Cl)cc(C(F)(F)F)c2)nc2cnc(NC3CCC3)cc21`: the growth is 104%.

For `CC1(C)C(C=C(Cl)Cl)C1C(=O)OC(C#N)c1ccc(F)c(Oc2ccccc2)c1` (centres undefined), the growth is 73.5%.

As to `ClC1=C(Cl)[C@@]2(Cl)[C@H]3C[C@@H](Cl)[C@H](Cl)[C@H]3[C@@]1(Cl)C2(Cl)Cl`, the growth is 78.3%.

With `CC[C@H](C)[C@H]1O[C@]2(C=C[C@@H]1C)C[C@@H]1C[C@@H](C/C=C(\C)[C@@H](O[C@H]3C[C@H](OC)[C@@H](O[C@H]4C[C@H](OC)[C@@H](O)[C@H](C)O4)[C@H](C)O3)[C@@H](C)/C=C/C=C3\CO[C@@H]4[C@H](O)C(C)=C[C@@H](C(=O)O1)[C@]34O)O2.CO[C@H]1C[C@H](O[C@H]2[C@H](C)O[C@@H](O[C@@H]3/C(C)=C/C[C@@H]4C[C@@H](C[C@]5(C=C[C@H](C)[C@@H](C(C)C)O5)O4)OC(=O)[C@@H]4C=C(C)[C@@H](O)[C@H]5OC/C(=C\C=C\[C@@H]3C)[C@]54O)C[C@@H]2OC)O[C@@H](C)[C@@H]1O`, the growth is 90%.

Turning to `CN1CCN(C(=O)O[C@H]2c3nccnc3C(=O)N2c2ccc(Cl)cn2)CC1`, the growth was 102%.

As for `Cc1nc(N(C)C)nc(OC(=O)N(C)C)c1C`, the growth was 87.9%.

For the compound `CNC(=O)O/N=C(/C)SC`, the growth was 89.3%.

Consider `COP(=S)(OC)Oc1nc(Cl)c(Cl)cc1Cl`, for which the growth was 93.4%.

With `COc1ccc(C[C@H]2NC[C@H](O)[C@H]2OC(C)=O)cc1`, the growth was 14.4% (active).

For `CC[C@H]1CN2CCc3cc(OC)c(OC)cc3[C@@H]2C[C@@H]1C[C@H]1NCCc2cc(OC)c(OC)cc21`, the growth is 18.3% (active).

With `CN/C(=N\[N+](=O)[O-])NCc1cnc(Cl)s1`, the growth was 85.7%.

`O=[N+]([O-])/C=C1\NCCCS1`: the growth is 93.8%.

With `CCOCn1c(-c2ccc(Cl)cc2)c(C#N)c(Br)c1C(F)(F)F`, the growth was 76.5%.

`Clc1ccc(C(OCCN2CCCCC2)c2ccccc2)cc1` (centres undefined): the growth is 13.2% (active).

In the case of `COP(=S)(OC)Oc1ccc(Sc2ccc(OP(=S)(OC)OC)cc2)cc1`, the growth is 92.8%.

`CN1C(=O)C(C(=O)Nc2ccc(Cl)c(Cl)c2)C(=O)N(C)C1=O`: the growth was 84.5%.

`CCN(CC)c1nc(C)cc(OP(=S)(OC)OC)n1`: the growth is 95.6%.

On to `CC1(C)CNC(=NN=C(C=Cc2ccc(C(F)(F)F)cc2)C=Cc2ccc(C(F)(F)F)cc2)NC1`, for which the growth was 107%.

The values above are taken from the supplement of paper PMC11172423.
